Results taken from PubChem BioAssay (NCI).
Several values for one entry are separate records, joined by “and”; a condition that tells them apart may be missing. Identical values can stand only once. About 83,000 compounds went through this panel and 20% of them were active in at least one assay; those are over-represented in the sample as a whole.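 For each line, cells grew in 96-well plates with the test compound present at a single concentration for 48 hours.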 Activity calls are given as the source filed them. How the source made its calls: active means growth percent below 10; inactive means the rest.

These compounds were tested on MDA-MB-468 breast (assay: NCI-60 one-dose screen, 48 h (100 = growth as untreated, 0 = no growth, -100 = all killed)). Conditions: 10 µM unless noted.
In the case of O=[N+]([O-])c1cccc2ccc(N/N=C/c3ccccc3O)nc12, the growth was 4.06% (active) and 89.3% (inactive).
In the case of CN(N)c1nc2sc3c(c2c(=O)[nH]1)CCCC3, the growth was 113% (inactive).
CC[n+]1c(/C=C/C=C2\N(C)c3ccccc3C2(C)C)sc2ccccc21 was tested, and the growth was -12.3% (active).
For COc1cc(/C=C/C(=O)c2cccs2)ccc1OCc1ccc(Cl)nc1, the growth was 57.6% (inactive).
In the case of O=C(NC1CC1)c1cc2n(n1)CC(c1ccccc1)N2 (stereo not given), the growth was 98.5% (inactive).
With c1ccc2c(-c3nc(-c4c[nH]c5ncccc45)cs3)c[nH]c2c1 the growth was 108% (inactive).
With O=C1CCCN1C1CCN2CCCc3cccc1c32 (stereo not given) the growth was 118% (inactive).
In the case of CO[C@@H]1[C@H](N(C)C(=O)c2ccccc2)C[C@@H]2O[C@]1(C)n1c3ccccc3c3c4c(c5c6ccccc6n2c5c31)C(=O)NC4=O, the growth was -12.7% (active).
For COc1ccc(OC2=CC(=O)c3ccc(C)nc3C2=O)cc1, the growth was 86.2% (inactive).
CCO/C=N/S(=O)(=O)c1cc2c(cc1Cl)NC=NS2(=O)=O was tested, and the growth was 98.3% (inactive).
With CCOC(=O)C1=C(N)Oc2c(sc3c(CC)cccc23)C1c1ccc(F)cc1 (stereo not given) the growth was 46.1% (inactive).
For Clc1ccc2c(c1)C(c1c[nH]c3ccccc13)(c1c[nH]c3ccccc13)CCO2, the growth was 86.5% (inactive).
With Cc1cc(N2CCN(C)CC2)nc(NC2CCCC(Nc3ccnc4cc(Cl)ccc34)C2)n1 (stereo not given) the growth was -52.1% (active).
With CO/N=C1\CCc2c(sc(NC(=O)c3cccc(C(F)(F)F)c3)c2C(N)=O)C1 the growth was 29.9% (inactive).
With CO[C@]12C=C/C(=C(/C(=O)OCc3cccnc3)C(=O)CCCCCCCC[C@]3(OC)C=C/C(=C(/C(=O)OCc4cccnc4)C(=O)CCCCCCCC1)O3)O2 the growth was -50.5% (active).
With Cc1nc2sc(C(=O)Nc3cccc4c3OCCO4)c(N)c2cc1C(C)O (stereo not given) the growth was 3.42% (active).
In the case of O=C(/C(=C/c1cccc([N+](=O)[O-])c1)c1ccccc1)c1ccccc1, the growth was 38.2% (inactive).
COc1ccc(C2=NN(C(=O)c3cc(OC)c(OC)c(OC)c3)C(c3ccc(N(C)C)cc3)C2)cc1 (stereo not given) was tested, and the growth was 22.7% (inactive).
For CCOC(=O)NCCc1ccccc1, the growth was 112% (inactive).
COC(=O)C(c1ccccc1)C(CC(=O)c1ccccc1)c1ccccc1 (stereo not given) was tested, and the growth was 87.5% (inactive).
O=c1nc(N2CCOCC2)oc2c(-c3cccc4ccccc34)cccc12 was tested, and the growth was 76.5% (inactive).
With O=C(CN1C(=O)/C(=C/c2ccc(Cl)cc2)SC1=S)NCCCN1CCOCC1 the growth was 94.3% (inactive).
CN1CCN(Cc2ccc(NC(=O)c3cncc(C#Cc4ccc(N)nc4)c3)cc2C(F)(F)F)CC1 was tested, and the growth was -8.99% (active).
With CCc1cccc(C)c1NC(=O)c1sc2nc3c(cc2c1N)C(=O)CCC3 the growth was 32.5% (inactive).
For CCOC(=O)CC(=O)c1c(C)cc(C)cc1C, the growth was 98.6% (inactive).
In the case of COc1ccc2c(c1)oc1c3[nH]c4ccccc4c3c3c(c21)C(=O)N(O)C3=O, the growth was -17.7% (active).
In the case of COc1cccc2c1C(=O)c1c(O)c3c(c(O)c1C2=O)C[C@@](O)(C(C)=O)C[C@@H]3O[C@H]1C[C@H](N)[C@H](O)[C@H](C)O1, the growth was -72.5% (active).
With CS(=O)(=O)C1=CN(CCO)C(=O)N2CCCN=C12 the growth was 93.3% (inactive).
With COc1cc(CCn2nnc3c(Nc4ccc(N5CCOCC5)cc4)ncnc32)cc(OC)c1 the growth was 80.6% (inactive).
With CC(C)(C)n1cc(-c2ccnc(NCCCNS(=O)(=O)c3cccc(F)c3)c2)c(-c2cccc(O)c2)n1 the growth was 25.9% (inactive).
For C=CCC(OC(C)=O)c1ccc(C(C)C)cc1 (stereo not given), the growth was 105% (inactive).
COc1ccc(NC(=O)C2CC3C=CC2C3)c([N+](=O)[O-])c1 (stereo not given) was tested, and the growth was 93.1% (inactive).
CCCOc1ccc2c(c1)CC[C@@H]1[C@@H]2CC[C@@]2(C)[C@H]1CC[C@]2(C)O was tested, and the growth was 59.8% (inactive).
With CC1(C)C(=O)/C(=C\c2cccnc2)C[C@]2(C)[C@H]3CC=C4[C@@H]5C[C@@](C)(C(=O)O)CC[C@]5(C)CC[C@@]4(C)[C@]3(C)CC[C@@H]12 the growth was 95.8% (inactive).
In the case of COc1cc(Nc2ncnc(Nc3ccc4c(n3)NC(=O)C(C)(C)O4)n2)cc(OC)c1OC, the growth was -24.5% (active).
For Nc1c(C(=O)Nc2cccc(Cl)c2)sc2nc3c(cc12)CCCC3, the growth was 74.2% (inactive).
For CN(C)C(=O)Oc1cccc([N+](C)(C)C)c1, the growth was 102% (inactive).
For COc1cc(OC)cc(-c2cc(-c3c[nH]c4ccccc34)nc(-c3c[nH]c4ccccc34)c2C#N)c1, the growth was 92.2% (inactive).
With CSC1=C(N)C(=O)c2[nH]cc(CO)c2C1=N the growth was -73.5% (active).
With COc1ccc(NC(=O)COCCOCCNC[C@@H]2C(=O)O[C@H]3[C@H]2CC/C(COC(=O)OC/C2=C/CC[C@@]4(C)O[C@H]4[C@H]4OC(=O)[C@@H](CN(C)C)[C@@H]4CC2)=C\CC[C@@]2(C)O[C@@H]32)c(O)c1C(N)=O the growth was -19.5% (active).
